The list is not random: actives were taken first. Their share in the collection is about 22%.
Shiga inhibitor – blocks Shiga toxin action in Vero cells. 9.2% of 290,000 active. Vero cells, Shiga toxin protein synthesis inhibition reporter. inhibition, % at 38.7 µM; in the data active means inhibition mostly above about 28%, no sharp cut-off; inactive means mostly below about 43%
Pf growth 96h – P. falciparum growth inhibition at 96 hour, primary screen for plastid delayed-death inhibitors; Potency, µM (series often up to 28.7 µM), hits mostly inhibitors; P. falciparum luciferase reporter growth, 96 h; 6.9% of 320,000 active
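Plates of compound plus infected erythrocytes (2% hematocrit, 0.05% parasitemia final) incubate 96 hours, 37 C, 5% CO2. Detection reagent added; reduced luminescence from the parasites' luciferase reporter flags inhibition.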
CHX counter – affects cycloheximide protein synthesis inhibition readout, counter-screen; cell reporter, cycloheximide protein synthesis inhibition counterscreen; max response, %; 12% of 300,000 active; AID 2314; in the data active means max response mostly above about 13%, no sharp cut-off; inactive means mostly below about 14%; further: read at 38.3 µM for the half of the compounds with a filed dose
Pf growth 48h – inhibits P. falciparum growth in the first generation, 48 h | P. falciparum luciferase growth in erythrocytes, 48 h | Potency, µM (series often up to 28.7 µM), usual class: inhibitors | 5.9% of 310,000 active
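A one-generation exposure of luciferase-tagged malaria parasites in RPMI 1640/Albumax erythrocyte culture, 37 C and 5% CO2. Inhibition is inferred from decreased luminescence after adding detection reagent.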
LmPK inhibitor – blocks Leishmania mexicana pyruvate kinase activity; purified LmPK, Kinase-Glo ATP luminescence, 1 h; Q27686; Potency, µM (titrated, usually from 57.5 µM), actives largely listed as inhibitors; AID 1721; 0.37% of 290,000 active
Target sequence (Q27686 whole entry, looked up): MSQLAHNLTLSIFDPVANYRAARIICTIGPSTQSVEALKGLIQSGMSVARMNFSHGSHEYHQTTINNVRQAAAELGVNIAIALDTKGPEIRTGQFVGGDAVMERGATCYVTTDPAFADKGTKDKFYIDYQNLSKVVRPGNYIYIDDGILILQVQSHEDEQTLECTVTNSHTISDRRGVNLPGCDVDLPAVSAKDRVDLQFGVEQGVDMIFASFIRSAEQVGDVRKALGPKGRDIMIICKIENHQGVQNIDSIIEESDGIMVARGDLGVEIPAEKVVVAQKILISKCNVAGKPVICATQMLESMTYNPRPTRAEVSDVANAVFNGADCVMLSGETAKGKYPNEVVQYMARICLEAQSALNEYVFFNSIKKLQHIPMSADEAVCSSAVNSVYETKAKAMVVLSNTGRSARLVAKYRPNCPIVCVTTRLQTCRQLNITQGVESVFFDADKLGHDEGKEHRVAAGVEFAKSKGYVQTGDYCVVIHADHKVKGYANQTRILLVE
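Kinase-Glo luminescence read after 1 h RT reaction of 0.1 nM LmPK with 0.5 mM PEP and 0.1 mM ADP. Activity scaled between uninhibited and enzyme-free controls.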
Hits are given with their value; . = inactive; ? = inconclusive; / = not tested or not shown; + = active, no number. Unless noted, the call rests on the fitted dose curve; in most records, active means well fitted inhibition curve with a large enough effect; inconclusive means small, poorly fitted or top-dose-only effect, or another doubt; inactive means no such curve, though single readings can be large or run the other way.

SMILES | Shiga inhibitor | Pf growth 96h | CHX counter | Pf growth 48h | LmPK inhibitor
Cc1ccc(S(=O)(=O)NCCC2=CCCCC2)cc1C(N)=O | . | 10µM | . | . | .
c1ccc(-c2ccc(CN3C[C@@H]4C(c5ccccc5)C5(c6cccnc6)CC4(C5)[C@H]3c3ccccc3)cc2)cc1 (some centres undefined) | . | 4.1µM | . | 2.9µM | .
CC[n+]1c(-c2ccccc2)csc1Nc1c(C)n(C)n(-c2ccccc2)c1=O | . | . | . | . | .
CN1CCN(C(=S)c2cn(CCOc3ccccc3)c3ccccc23)CC1 | . | . | . | . | .
COc1ccc(-c2cc(=O)c3c(O)cc(O)cc3o2)cc1O | 70.1 | / | 34.0 | / | /
CCc1ccc(C(=O)COC(=O)c2ccc(Cl)nc2)cc1 | 65 | . | 42 | . | .
Cc1ccc(-n2nc(C)c3c(C)c(CCC(=O)NCCCOC(C)C)c(C)nc32)cc1 | . | . | . | ? | .
Nc1nonc1-n1nnc(C(=O)N/N=C/c2cccc(F)c2)c1-c1ccc2c(c1)OCO2 | . | 0.0657µM | . | 0.117µM | .
O=C(O)C1CCCN(S(=O)(=O)c2ccc(Br)s2)C1 (centres undefined) | . | . | . | . | .
CC(=O)Nc1csc2ccccc12 | . | . | . | . | .
CCc1ccc(NC(=O)CSc2ccccn2)cc1 | . | . | 40 | . | .
O=C(Cc1ccc(Cl)cc1)NC1CCCCCC1 | . | . | 20.2 | . | .
O=C(COC(=O)c1n[nH]c2ccccc12)c1cccc(Br)c1 | . | . | 18 | . | .
CCNC(=O)CC1C(=O)N(c2cccc(OC)c2)C(=O)N1CCOC (centres undefined) | . | / | . | . | .
COc1ccc(CC(=O)Nc2cccc(-c3cn4ccccc4n3)c2)cc1 | + | . | 46 | . | .
COc1ccc(CNC(=O)C(=O)NCc2ccncc2)cc1 | . | . | . | . | .
CCc1ccc(NC(=O)c2cc(C)on2)cc1 | 51 | . | 28 | . | .
c1ccc(N=Nc2cn[nH]c2-c2ccco2)cc1 | . | . | . | . | .
N#CCC(=O)Nc1ccc(C(=O)OCC(=O)N(C2CCCCC2)C2CCCCC2)cc1 | . | ? | . | 11.7µM | .
COCCCn1c(SCC(=O)Nc2ccc(C)cc2)nc2ccccc2c1=O | 56.4 | . | . | . | .
COc1ccc(C2C=C(c3ccc(Cl)cc3)Nc3nc(NC(C)=O)nn32)cc1 (centres undefined) | . | . | . | ? | .
COc1ccc(OC)c(-c2nnc(SCC(=O)N3CCOCC3)o2)c1 | . | . | . | . | .
CCn1nnnc1SCC(=O)c1ccc(C)cc1 | 121 | . | 38 | . | .
COc1ccc(S(=O)(=O)N2CCCC2C(=O)Nc2ccc(C)cc2)cc1 (centres undefined) | . | . | . | . | .
Cn1c(N)c(C(=O)COC(=O)c2ccccc2C(=O)c2ccccc2)c(=O)n(C)c1=O | / | . | / | 13µM | /
SMILES | Shiga inhibitor | Pf growth 96h | CHX counter | Pf growth 48h | LmPK inhibitor
CN(Cc1ccccc1)C(=O)COC(=O)c1ccc2c(c1)OCO2 | 54 | . | 33 | . | .
O=C(Cc1ccccc1)Nc1ccc(C(=O)NCC2COc3ccccc3O2)cc1 (centres undefined) | . | . | . | . | .
COC(=O)C1=C(C)NC(=O)NC1c1ccc(-c2ccc(Cl)cc2)o1 (centres undefined) | . | ? | . | . | .
CC(C)C(C(=O)Nc1nccs1)c1ccc(Cl)cc1 (centres undefined) | . | 9.3µM | . | ? | .
CCN(CCO)c1ccc(N=Cc2c(O)n(C)c(=S)[nH]c2=O)cc1 | 79.9 | . | 44.2 | . | .
CCN(C(=O)CSc1nnc(C)n1-c1ccccc1)C1CCS(=O)(=O)C1 (centres undefined) | . | . | . | . | .
CC(C)(C)c1ccc(NC(=O)COC(=O)c2ccc([N+](=O)[O-])s2)cc1 | . | . | 14 | . | .
CCC(C)CCN1C(N(C)C)=NC[C@@H]1CC(C)C (some centres undefined) | / | ? | / | 13µM | /
COc1cc(/C=C/C(=O)c2ccc3c(c2)OCCO3)cc(Br)c1OCC(=O)N(C)C | . | ? | . | ? | .
O=C(CN1CCN(c2ncc(C(F)(F)F)cc2Cl)CC1)N1CCN(c2ncc(C(F)(F)F)cc2Cl)CC1 | . | 11.7µM | . | / | .
CCOc1c2ccc(C(=O)NCCc3ccc(C)cc3)cc2nn1CC | . | . | . | . | .
CN(C(=O)c1c[nH]c(=O)cc1C(F)(F)F)c1ccc(Cl)cc1 | . | ? | . | ? | .
CC(C)n1c(/N=C/c2ccccc2O)nc2ccccc21 | . | ? | . | . | .
CC1=C(C(=O)Nc2cc(C(=O)NCCC(C)C)ccc2C)SCCO1 | . | . | . | . | .
O=C(C1=C(O)C(=O)N(CCN2CCOCC2)C1c1ccc(F)cc1)c1cccs1 (centres undefined) | . | . | . | . | .
Cc1ccc(NC2=C(Cl)C(=O)OC2OC(=O)c2ccc(C)cc2)cc1 (centres undefined) | . | . | . | . | .
N#CCCN1CCN(C(=S)c2ccc(-c3cccc(Cl)c3)o2)CC1 | 103 | / | 45 | . | .

Screening data deposited in PubChem by National Center for Advancing Translational Sciences (NCATS).
